Drawing on PubChem BioAssay (EPA / NIEHS), this text covers outcome and AC50 for seven compounds.

Test [1] in a line: ATG_GLI_CIS: Attagene CIS-FACTORIAL HepG2 Assay for human Zinc Finger Protein GLI1 (AID 2282945). The conditions noted are these: HepG2, Attagene cis-factorial reporter mRNA, GLI element; actives raise or lower the signal. A digest of the protocol:
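Bidirectional curve fits relative to DMSO, using reporter mRNA levels from RT-PCR plus capillary electrophoresis. Cells were HepG2 transiently carrying cis-regulated reporter constructs, harvested 24 h after dosing.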

Test [2] is described as follows: ATG_GRE_CIS: Attagene CIS-FACTORIAL HepG2 Assay for human Glucocorticoid Response Elements (GRE) (AID 2282947). Conditions: HepG2 GRE cis-reporter, Attagene multiplex mRNA; actives raise or lower the signal. A digest of the protocol:
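Assay uses human hepatoma HepG2 cells transfected with cis-promoter reporter units, exposed 24 h. mRNA from reporters detected by RT-PCR plus capillary electrophoresis; DMSO serves as negative control and baseline.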

Test [3] can be described thus: ATG_ISRE_CIS: Attagene CIS-FACTORIAL HepG2 Assay for human Interferon Regulatory Factor 1 (IRF1) binding to an Interferon-Stimulated Response Element (ISRE) (AID 2282948). Conditions: HepG2 ISRE cis-reporter (Attagene), mRNA transcription readout; actives raise or lower the signal. A digest of the protocol:
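Transiently transfected HepG2 cells carrying cis-element reporter units, dosed 24 hours. Reporter mRNA quantified by RT-PCR, fluorescent primer extension, HpaI digestion and capillary electrophoresis. Bidirectional fitting relative to DMSO.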

Test [4] can be described thus: ATG_M_32_CIS: Attagene CIS-FACTORIAL HepG2 Assay for M32 Transcription Factor (Internal Marker) (AID 2282949).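 Further: background control marker of the multiplexed CIS panel rather than a real target.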 Conditions: HepG2 Attagene cis-factorial M32 reporter, mRNA; actives raise or lower the signal. The method in brief: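 Internal background marker read-out: RT-PCR/capillary electrophoresis fluorescence of reporter transcripts from transiently transfected HepG2 cells after 24 h chemical exposure. Activity fitted bidirectionally relative to DMSO negative control.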

A short description of test [5]: ATG_M_06_CIS: Attagene CIS-FACTORIAL HepG2 Assay for M06 Transcription Factor (Internal Marker) (AID 2282950). Conditions: HepG2 Attagene CIS-FACTORIAL M06 internal marker reporter; actives raise or lower the signal. A digest of the protocol: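 Internal background marker within multiplexed cis-reporter HepG2 system. Cells transiently transfected, dosed 24 h; reporter mRNA measured by RT-PCR, HpaI digestion and capillary electrophoresis. Bidirectional fit relative to DMSO.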

For test [6], the target named is Hypoxia-inducible factor 1-alpha (Homo sapiens) (UniProt Q16665). Put plainly: ATG_HIF1a_CIS: Attagene CIS-FACTORIAL HepG2 Assay for human Hypoxia Inducible Factor 1 (HIF1A) (AID 2282951). The conditions noted are these: HepG2 Attagene cis-factorial HIF1a reporter transcription; actives raise or lower the signal. The method in brief: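 HepG2, transient cis-reporter library, 24 h dosing. RNA → RT (oligo dT) → PCR → 6-FAM primer extension → HpaI → CE. Bidirectional curve fit vs DMSO.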
Hypoxia-inducible factor 1-alpha (Homo sapiens), sequence (Q16665 whole entry, looked up): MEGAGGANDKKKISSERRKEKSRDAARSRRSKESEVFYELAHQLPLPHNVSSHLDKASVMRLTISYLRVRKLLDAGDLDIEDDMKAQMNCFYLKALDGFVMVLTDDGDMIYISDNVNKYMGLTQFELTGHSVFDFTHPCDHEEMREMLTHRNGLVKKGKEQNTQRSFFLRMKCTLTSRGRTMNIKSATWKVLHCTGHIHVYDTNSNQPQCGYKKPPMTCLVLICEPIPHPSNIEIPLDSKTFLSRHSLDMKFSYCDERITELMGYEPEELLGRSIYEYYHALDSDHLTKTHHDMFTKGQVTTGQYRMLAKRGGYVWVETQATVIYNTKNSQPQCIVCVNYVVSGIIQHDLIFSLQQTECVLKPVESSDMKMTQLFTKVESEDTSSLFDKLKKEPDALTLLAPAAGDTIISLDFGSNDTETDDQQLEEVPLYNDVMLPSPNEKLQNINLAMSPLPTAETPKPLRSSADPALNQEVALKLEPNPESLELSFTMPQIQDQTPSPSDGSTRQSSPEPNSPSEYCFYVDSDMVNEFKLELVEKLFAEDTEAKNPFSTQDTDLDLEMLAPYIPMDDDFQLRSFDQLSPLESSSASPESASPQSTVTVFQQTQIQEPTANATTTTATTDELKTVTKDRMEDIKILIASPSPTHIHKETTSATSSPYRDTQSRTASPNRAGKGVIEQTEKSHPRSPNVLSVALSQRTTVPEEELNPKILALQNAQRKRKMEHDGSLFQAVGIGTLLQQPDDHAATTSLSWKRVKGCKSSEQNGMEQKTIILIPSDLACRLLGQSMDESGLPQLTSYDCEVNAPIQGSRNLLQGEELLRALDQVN

In test [7] the target is Hepatocyte nuclear factor 6 (Homo sapiens) (UniProt Q9UBC0). Put plainly: ATG_HNF6_CIS: Attagene CIS-FACTORIAL HepG2 Assay for human Hepatocyte Nuclear Factor 6 (HNF6) (AID 2282952). Conditions: HepG2 Attagene cis-factorial HNF6 reporter transcription; actives raise or lower the signal. A digest of the protocol: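 HepG2 cells transiently transfected with cis-element-driven multiplexed reporter units measuring endogenous transcription factor activity. After 24 h exposure, reporter mRNA quantified by RT-PCR, FAM-labelled fragments and capillary electrophoresis; bidirectional fitting versus DMSO.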
Hepatocyte nuclear factor 6 (Homo sapiens), sequence (Q9UBC0 whole entry, looked up, the tested form may be a part): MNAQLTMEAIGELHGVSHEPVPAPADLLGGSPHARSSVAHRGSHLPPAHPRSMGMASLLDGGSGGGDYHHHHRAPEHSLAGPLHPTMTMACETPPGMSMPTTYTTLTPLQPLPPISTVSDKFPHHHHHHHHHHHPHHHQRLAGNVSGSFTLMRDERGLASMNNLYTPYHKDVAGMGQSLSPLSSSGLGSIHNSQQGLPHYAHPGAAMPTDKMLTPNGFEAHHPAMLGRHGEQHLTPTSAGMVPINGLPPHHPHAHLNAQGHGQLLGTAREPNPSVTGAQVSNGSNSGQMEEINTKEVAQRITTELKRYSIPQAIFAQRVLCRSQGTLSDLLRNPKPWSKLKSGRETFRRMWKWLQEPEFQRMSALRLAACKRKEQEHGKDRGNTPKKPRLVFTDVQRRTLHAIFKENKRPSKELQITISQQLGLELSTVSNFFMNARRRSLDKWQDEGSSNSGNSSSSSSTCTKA

Test [8] has as its target Heat shock factor protein 1 (Homo sapiens) (UniProt Q00613). Put plainly: ATG_HSE_CIS: Attagene CIS-FACTORIAL HepG2 Assay for human Heat Shock Transcription Factor 1 (HSE) (AID 2282953). The conditions noted are these: HepG2 HSE cis-reporter, Attagene RNA transcription; actives raise or lower the signal. The method in brief: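 HepG2 cells transfected with cis-promoter reporter units sensing endogenous transcription factor activity; reporter mRNA quantified 24 h post-dose by RT-PCR and capillary electrophoresis of 6-FAM-labelled products. Bidirectional fitting against DMSO.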

The nature of test [9]: ATG_MRE_CIS: Attagene CIS-FACTORIAL HepG2 Assay for human Metal Responsive Element (MRE) (AID 2282954). Conditions: HepG2 MRE cis-reporter transcription, Attagene multiplex; actives raise or lower the signal. The method in brief: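 After a 24 h chemical exposure, transiently transfected HepG2 cells yield RNA whose reporter sequences are amplified, FAM-labelled and sized by capillary electrophoresis. Curves are fitted bidirectionally relative to DMSO.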

The target of test [10] is Paired box protein Pax-6 (Homo sapiens) (UniProt P26367). The experiment in a line: ATG_Pax6_CIS: Attagene CIS-FACTORIAL HepG2 Assay for human Paired Box 6 (PAX6) (AID 2282956). Conditions: HepG2 CIS-FACTORIAL PAX6 reporter transcription, RNA readout; actives raise or lower the signal. The method in brief: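 HepG2 cells transiently transfected with cis-promoter-driven multiplexed reporter units sensing endogenous transcription factor activity; 24 h chemical exposure. Reporter mRNA quantified by RT-PCR, 6-FAM labelling, HpaI digestion and capillary electrophoresis; bidirectional fit versus DMSO baseline.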
Paired box protein Pax-6 (Homo sapiens), sequence (P26367 whole entry, looked up): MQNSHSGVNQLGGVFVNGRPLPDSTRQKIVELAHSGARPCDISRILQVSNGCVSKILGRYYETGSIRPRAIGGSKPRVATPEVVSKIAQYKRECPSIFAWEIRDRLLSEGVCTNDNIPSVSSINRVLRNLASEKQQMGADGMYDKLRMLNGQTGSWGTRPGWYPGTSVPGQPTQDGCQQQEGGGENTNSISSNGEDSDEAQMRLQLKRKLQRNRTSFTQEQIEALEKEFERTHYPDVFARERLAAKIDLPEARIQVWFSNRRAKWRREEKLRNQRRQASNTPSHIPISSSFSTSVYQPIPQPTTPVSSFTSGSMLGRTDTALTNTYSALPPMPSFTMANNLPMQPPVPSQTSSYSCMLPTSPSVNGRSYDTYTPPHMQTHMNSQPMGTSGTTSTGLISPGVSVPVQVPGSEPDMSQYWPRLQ

Test [11] is described as follows: ATG_PXRE_CIS: Attagene CIS-FACTORIAL HepG2 Assay for human Pregnane X Receptor Element (PXRE) (AID 2282957). The conditions noted are these: HepG2 Attagene CIS-FACTORIAL PXRE reporter, mRNA; actives raise or lower the signal. A digest of the protocol:
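HepG2 cells transiently transfected with cis-element-driven multiplexed reporter units; after 24 h chemical exposure, reporter mRNA measured by RT-PCR, 6-FAM labelling, HpaI digestion and capillary electrophoresis. Bidirectional fitting relative to DMSO.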

Test [12] can be described thus: ATG_PPRE_CIS: Attagene CIS-FACTORIAL HepG2 Assay for human Peroxisome Proliferator-activated Response Element (PPRE) (AID 2282958). Conditions: HepG2 PPRE cis-element reporter, Attagene transcription factor profiling; actives raise or lower the signal. A digest of the protocol: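 Transcript-level reporter induction in transfected HepG2 cells after 24 h chemical exposure, quantified by fluorescence from RT-PCR products separated by capillary electrophoresis.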

The nature of test [13]: ATG_Sox_CIS: Attagene CIS-FACTORIAL HepG2 Assay for human SRY-box transcription factor (SOX) (AID 2282960). The conditions noted are these: HepG2 Attagene cis-factorial SOX reporter, mRNA; actives raise or lower the signal. A digest of the protocol: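 Cells were transfected with reporter constructs under cis-regulatory promoters, then exposed to chemicals for 24 h. Reporter transcripts were quantified by fluorescence after RT-PCR and capillary electrophoresis; activity was fitted in both directions against DMSO.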

Test [14] concerns the target Transcription factor Sp1 (Homo sapiens) (UniProt P08047). The experiment in a line: ATG_Sp1_CIS: Attagene CIS-FACTORIAL HepG2 Assay for human Specificity Protein 1 (Sp1) (AID 2282961). The conditions noted are these: HepG2 Sp1 cis-reporter transcription, actives raise or lower the signal. A digest of the protocol:
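Measures mRNA induction of an Sp1-linked reporter in HepG2 cells 24 h post-dosing. Multiplexed reporters read by RT-PCR and capillary electrophoresis; DMSO serves as negative control and baseline.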

Test [15] can be described thus: ATG_SREBP_CIS: Attagene CIS-FACTORIAL HepG2 Assay for human Sterol Regulatory Element Binding (SREBP) (AID 2282962). Conditions: HepG2 Attagene cis-factorial SREBP reporter, mRNA; actives raise or lower the signal. The method in brief:
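HepG2 cells transiently transfected with multiplexed cis-promoter reporter units sensing endogenous transcription factors; reporter mRNA measured 24 h after dosing by RT-PCR, 6-FAM labeling, HpaI digestion and capillary electrophoresis. Bidirectional fit versus DMSO.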

In test [16] the target is Signal transducer and activator of transcription 3 (Homo sapiens) (UniProt P40763). Put plainly: ATG_STAT3_CIS: Attagene CIS-FACTORIAL HepG2 Assay for human Signal Transducer and Activator of Transcription 3 (STAT3) (AID 2282963). Conditions: HepG2, Attagene cis-factorial STAT3 reporter transcription; actives raise or lower the signal. The method in brief:
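After a 24 h compound incubation, total RNA from MRTU-transfected HepG2 cells was converted to cDNA and reporter sequences PCR-amplified, labelled and profiled by capillary electrophoresis. Gain and loss of signal were referenced to DMSO.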

Test [17] can be described thus: ATG_TA_CIS: Attagene CIS-FACTORIAL HepG2 Assay for human TA Basal Promoter (AID 2282964). The conditions noted are these: HepG2 Attagene CIS-factorial TA basal promoter reporter; actives raise or lower the signal. A digest of the protocol:
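HepG2 cells transiently transfected with multiple reporter units under cis promoter elements, reporting endogenous transcription factor activity; this endpoint tracks the TA basal promoter as background control. Reporter mRNA after 24 h dosing measured by RT-PCR/capillary electrophoresis; bidirectional fits versus DMSO.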

The target of test [18] is Bile acid receptor (Homo sapiens) (UniProt Q96RI1). Put plainly: ATG_IR1_CIS: Attagene CIS-FACTORIAL HepG2 Assay for human Nuclear Receptor Subfamily 1 Group H Member 4 (NR1H4), IR1 submotif (AID 2282946). The conditions noted are these: IR1 reporter transcription, actives raise or lower the signal. The method in brief:
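Cells (human HepG2) carry transiently transfected cis-promoter reporter transcription units. Compounds are incubated 24 h, total RNA is reverse-transcribed and amplified, and labelled fragments are resolved by capillary electrophoresis. Curves use DMSO as baseline.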

Test [19] can be described thus: ATG_RORE_CIS: Attagene CIS-FACTORIAL HepG2 Assay for human RAR-related Orphan Receptor Element (RORE) (AID 2282959). The conditions noted are these: HepG2 Attagene cis-factorial RORE reporter, mRNA; actives raise or lower the signal. A digest of the protocol: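 Multiplexed reporter assay measuring mRNA induction from a cis promoter element in transiently transfected HepG2 cells after 24 h treatment. Detection via RT-PCR and capillary electrophoresis fluorescence; DMSO serves as baseline.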

Test [20] is described as follows: ATG_PBREM_CIS: Attagene CIS-FACTORIAL HepG2 Assay for human Phenobarbital-responsive Enhancer Module (PBREM) (AID 2282955). Conditions: HepG2 PBREM cis-reporter, Attagene multiplexed transcription; actives raise or lower the signal. A digest of the protocol:
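HepG2, transient MRTU transfection, 24 h dosing; RNA → oligo(dT) RT → PCR → 6-FAM extension → HpaI → CE. Bidirectional fit vs DMSO.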

The source made the active and inactive calls. How the source made its calls: active means hit-call score of the fitted dose curve at least 0.9, where 1 is the maximum; inactive means score below 0.9.

Heat shock factor protein 1 (Homo sapiens), sequence (Q00613 whole entry, looked up): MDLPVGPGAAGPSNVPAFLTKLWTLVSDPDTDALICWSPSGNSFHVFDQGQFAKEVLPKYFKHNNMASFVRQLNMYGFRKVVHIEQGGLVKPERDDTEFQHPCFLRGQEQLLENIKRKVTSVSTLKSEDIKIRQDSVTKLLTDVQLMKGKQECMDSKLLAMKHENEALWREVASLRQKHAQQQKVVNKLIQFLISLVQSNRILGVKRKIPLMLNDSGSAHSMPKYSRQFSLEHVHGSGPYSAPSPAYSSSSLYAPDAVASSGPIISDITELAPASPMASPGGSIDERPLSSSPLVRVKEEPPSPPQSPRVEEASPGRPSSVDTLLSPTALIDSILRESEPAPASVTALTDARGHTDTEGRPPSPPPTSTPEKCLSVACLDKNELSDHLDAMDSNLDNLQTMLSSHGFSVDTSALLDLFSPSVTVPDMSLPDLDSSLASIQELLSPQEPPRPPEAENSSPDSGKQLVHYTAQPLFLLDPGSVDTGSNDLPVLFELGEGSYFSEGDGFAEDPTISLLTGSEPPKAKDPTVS
Signal transducer and activator of transcription 3 (Homo sapiens), sequence (P40763 whole entry, looked up): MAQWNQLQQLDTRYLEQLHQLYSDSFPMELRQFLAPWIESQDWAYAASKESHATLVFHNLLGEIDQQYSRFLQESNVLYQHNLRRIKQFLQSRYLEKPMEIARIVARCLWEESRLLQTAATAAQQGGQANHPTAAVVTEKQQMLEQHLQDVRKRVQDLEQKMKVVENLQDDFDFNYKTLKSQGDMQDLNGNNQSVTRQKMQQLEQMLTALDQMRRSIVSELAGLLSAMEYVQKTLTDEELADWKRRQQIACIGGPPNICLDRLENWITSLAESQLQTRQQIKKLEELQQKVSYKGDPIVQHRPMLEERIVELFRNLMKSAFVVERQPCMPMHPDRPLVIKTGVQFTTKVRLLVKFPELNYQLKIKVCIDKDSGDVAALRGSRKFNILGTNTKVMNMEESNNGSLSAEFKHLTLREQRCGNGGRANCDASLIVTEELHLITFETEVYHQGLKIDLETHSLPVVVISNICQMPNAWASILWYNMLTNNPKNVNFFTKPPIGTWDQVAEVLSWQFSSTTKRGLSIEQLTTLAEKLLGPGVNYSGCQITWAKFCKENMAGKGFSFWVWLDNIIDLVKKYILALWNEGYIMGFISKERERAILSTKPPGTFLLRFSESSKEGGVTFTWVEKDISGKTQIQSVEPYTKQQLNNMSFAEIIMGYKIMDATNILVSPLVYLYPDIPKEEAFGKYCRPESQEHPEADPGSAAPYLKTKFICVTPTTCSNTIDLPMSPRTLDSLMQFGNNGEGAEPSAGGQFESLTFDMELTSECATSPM
Bile acid receptor (Homo sapiens), sequence (Q96RI1 whole entry, looked up, the tested form may be a part): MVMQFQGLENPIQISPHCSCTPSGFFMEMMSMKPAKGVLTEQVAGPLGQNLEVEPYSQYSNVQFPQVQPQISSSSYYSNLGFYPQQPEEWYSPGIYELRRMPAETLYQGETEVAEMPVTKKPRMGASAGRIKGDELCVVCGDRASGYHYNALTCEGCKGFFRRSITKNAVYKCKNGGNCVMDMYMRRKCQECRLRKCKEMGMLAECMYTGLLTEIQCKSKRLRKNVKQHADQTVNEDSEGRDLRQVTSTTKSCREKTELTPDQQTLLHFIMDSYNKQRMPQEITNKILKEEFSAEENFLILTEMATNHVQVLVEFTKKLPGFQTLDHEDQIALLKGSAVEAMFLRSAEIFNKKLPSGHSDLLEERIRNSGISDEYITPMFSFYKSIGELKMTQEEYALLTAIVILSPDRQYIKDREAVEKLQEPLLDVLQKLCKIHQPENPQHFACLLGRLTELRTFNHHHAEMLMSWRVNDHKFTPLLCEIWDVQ
Transcription factor Sp1 (Homo sapiens), sequence (P08047 whole entry, looked up): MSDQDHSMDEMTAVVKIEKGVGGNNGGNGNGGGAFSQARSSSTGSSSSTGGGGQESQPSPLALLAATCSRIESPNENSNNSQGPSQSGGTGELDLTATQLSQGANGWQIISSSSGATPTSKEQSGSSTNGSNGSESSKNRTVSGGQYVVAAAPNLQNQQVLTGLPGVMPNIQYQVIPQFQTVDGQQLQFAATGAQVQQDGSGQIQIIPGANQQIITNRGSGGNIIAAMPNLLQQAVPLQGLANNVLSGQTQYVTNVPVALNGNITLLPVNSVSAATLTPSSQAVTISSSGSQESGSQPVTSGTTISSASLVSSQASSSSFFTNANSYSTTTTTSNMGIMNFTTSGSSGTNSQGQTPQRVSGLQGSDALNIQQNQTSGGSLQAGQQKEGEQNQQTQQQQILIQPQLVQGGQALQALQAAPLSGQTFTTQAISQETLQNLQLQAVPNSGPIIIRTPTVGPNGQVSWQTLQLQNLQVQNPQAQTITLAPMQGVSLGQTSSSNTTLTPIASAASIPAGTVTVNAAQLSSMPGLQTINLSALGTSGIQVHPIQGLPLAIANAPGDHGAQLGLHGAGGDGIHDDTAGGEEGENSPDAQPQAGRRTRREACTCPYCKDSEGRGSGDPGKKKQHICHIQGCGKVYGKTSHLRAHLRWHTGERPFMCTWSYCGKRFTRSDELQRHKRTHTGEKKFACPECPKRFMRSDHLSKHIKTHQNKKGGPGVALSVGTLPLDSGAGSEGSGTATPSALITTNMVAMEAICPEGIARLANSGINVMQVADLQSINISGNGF

In the case of `CCCCCCCCCCCCCCCC`, the call in test [1], in test [2], in [3], in test [4], in test [5] and in [6] was inactive. Moreover, the outcome in test [7], in test [8], in test [9], in test [10], in [12] and in test [13] was inactive. Also, the result in test [14], in test [15], in [16] and in [17] was inactive. Moreover, in test [11], the half-maximal activity concentration (AC50) was 26.1 µM (active).
As for `Cc1c(C(=O)O)c(O)cc2c1C(=O)c1c(O)c([C@@H]3O[C@H](CO)[C@@H](O)[C@H](O)[C@H]3O)c(O)c(O)c1C2=O`, the call in test [1], in test [18], in test [2], in test [3], in test [4] and in [5] was inactive. Besides, the result in test [6], in [7], in [9], in [10], in test [12] and in [19] was inactive. The result in [14], in test [15], in [16] and in [17] was inactive. The AC50 in [11] is 53.9 µM (active).
Consider `CCCCC(CC)COC(=O)CC(C(=O)OCC(CC)CCCC)S(=O)(=O)O` (stereo unspecified), for which the compound was classed as inactive in test [1], in test [2], in test [3], in [4], in [5] and in test [7]. Besides, the compound was called inactive in test [8], in [9], in test [20], in test [10], in [12] and in test [13]. For the same compound, the compound was classed as inactive in [14], in [16] and in test [17]. The results for the AC50 in test [6], in test [11] and in test [15] were 0.000743 µM (active), 1.1 µM (active) and 14.2 µM (active), respectively.
As to `Cc1ccc(Cl)cc1`, the compound was classed as inactive in [1], in test [18], in [2], in [3], in test [5] and in [7]. For the same compound, the call in [8], in test [9], in [20], in test [10], in [11] and in test [12] was inactive. Also, the compound was classed as inactive in test [13], in [14], in test [15], in test [16] and in test [17]. Moreover, the half-maximal activity concentration (AC50) in test [6] was 57.2 µM (active).
As for `C1CCC(SSC2CCCCC2)CC1`, the outcome in [1], in [2], in test [3], in test [4], in test [5] and in test [6] was inactive. For the same compound, the compound was called inactive in [7], in test [8], in [9], in [20], in test [10] and in test [11]. The outcome in test [12], in test [16] and in [17] was inactive. Also, the concentration at half-maximal activity (AC50) was 158 µM (active) in test [14] and 100 µM (active) in test [15].
As to `O=C(N[C@@H](Cc1ccccc1)[C@@H](O)C(=O)N1C[C@@H](O)[C@@H](O)C1)c1cc2cc(Cl)ccc2[nH]1`, the result in [1], in test [2], in test [3], in test [4], in [5] and in test [6] was inactive. The compound was classed as inactive in test [7], in [8], in test [10], in [11], in test [12] and in [13]. For the same compound, the result in [14], in test [15] and in [16] was inactive. The AC50 in test [9] is 100 µM (active); in [17], 128 µM (active).
As for `CNC(=O)[C@H]1O[C@@H](n2cnc3c(NCc4cc(Cl)ccc4OCc4cc(C)no4)ncnc32)[C@H](O)[C@@H]1N`, the compound was classed as inactive in test [18], in test [2], in test [3], in [4], in [5] and in [6]. The result in [7], in test [8], in [9], in test [20], in test [10] and in test [11] was inactive. Further, the compound was classed as inactive in test [12], in [14], in test [15], in [16] and in [17].
